Screening results (PubChem BioAssay)
HePTP inh: inhibitors of human HePTP phosphatase. inhibition, % at 20 µM. AID 521. 110,000 tested, 0.64% active. recombinant HePTP phosphatase activity, OD absorbance. P35236; in the data active means inhibition above about 50%;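 further: plate controls were vehicle for no effect and reference inhibitor for full effect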
Hsp90 block: displaces geldanamycin probe from tumor Hsp90; P07900; NCI-N417 lysate Hsp90, Cy3B-geldanamycin FP displacement; inhibition, % at 30 µM; 64,000 tested, 0.35% active;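 active means inhibition above 50%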;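 further: 0% = tracer plus lysate wells and 100% = tracer alone without lysate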
MKP-1 inh: human dual specificity phosphatase 1 inhibition | inhibition, %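 (compounds tested at a single concentration somewhere between 10 and 100 µM)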 | P28562 | AID 374 | 65,000 tested, 0.15% active | recombinant MKP-1, OMFP hydrolysis fluorescence;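 active means inhibition above about 50%, limit read from the data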;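 further: 0% = DMSO max control wells and 100% = wells with enzyme stopped by NaOH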
TNAP act DEA: human TNAP activation, intermediate phosphate acceptor. P05186. 64,000 tested, under 10 active. AID 813. activation factor at 20 µM. purified TNAP, CDP-star luminescence, 100 mM DEA, 30 min; hits give high values; scale: 0 levamisole-inhibited, 1 vehicle-only enzyme;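 active means activation factor of at least 2 at 20 µM, relative to controls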
Cdc25B inh: human M-phase inducer phosphatase 2 inhibition; AID 368; recombinant Cdc25B, OMFP fluorescence Ex485/Em525; inhibition, %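 (compounds tested at 10 µM final in the well)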; 65,000 tested, 0.1% active; P30305; in the data active means inhibition above about 50%
PLAP act: human PLAP activation; activation fold at 20 µM; P05187; purified PLAP enzyme, luminescent substrate read-out; hits give high values; 96,000 tested, 1.2% active; in the data active means activation fold above about 2
Target sequence (P05187 whole entry, looked up): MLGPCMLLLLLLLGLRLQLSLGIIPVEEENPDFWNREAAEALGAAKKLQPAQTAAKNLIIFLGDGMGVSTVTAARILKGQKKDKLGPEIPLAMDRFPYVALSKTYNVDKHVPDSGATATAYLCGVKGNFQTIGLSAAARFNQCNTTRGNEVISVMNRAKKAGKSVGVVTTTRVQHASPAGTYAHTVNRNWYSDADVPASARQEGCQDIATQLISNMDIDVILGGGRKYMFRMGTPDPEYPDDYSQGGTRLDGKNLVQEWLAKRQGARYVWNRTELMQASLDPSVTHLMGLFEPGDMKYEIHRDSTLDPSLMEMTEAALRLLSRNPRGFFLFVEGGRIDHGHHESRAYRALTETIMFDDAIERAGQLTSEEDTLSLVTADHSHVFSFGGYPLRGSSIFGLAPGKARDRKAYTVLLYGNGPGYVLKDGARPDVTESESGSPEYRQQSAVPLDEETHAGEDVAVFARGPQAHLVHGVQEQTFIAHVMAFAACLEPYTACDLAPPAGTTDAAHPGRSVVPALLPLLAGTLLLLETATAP
Active calls of the source: *; / = no result given. Compounds with a hit are over-represented: about 1.5% of the library has one in this group of screens.

SMILES | HePTP inh | Hsp90 block | MKP-1 inh | TNAP act DEA | Cdc25B inh | PLAP act
O=C1NC(=O)N(c2ccccc2)C(=O)/C1=C/c1ccc(-c2ccccc2C(=O)O)o1 | -7.2 | / | / | / | / | /
CCc1cc(C)cc(OCCNC(=O)c2ncn[nH]2)c1 | 15.4 | -3.8 | 10.6 | 1 | -10.0 | 2*
CCOC(=O)c1ccc(N2NC(=O)/C(=C/c3cc(OC)c(OC)cc3Br)C2=O)cc1 | 5.1 | / | / | / | / | /
Cc1cc(OCC(=O)Nc2ccc3oc(-c4ccncc4)nc3c2)ccc1Cl | 10.9 | 4.3 | -11.8 | 0.9 | 8.9 | 0.9
Cc1ccc2[nH]c3c(N4CCN(Cc5ccccc5)CC4)ncnc3c2c1 | 4.4 | -4.8 | -21.6 | 0.9 | 6.0 | 2*
O=C(N/N=C\c1cc(O)c(Br)cc1Br)c1ccc(Br)cc1 | 10.3 | / | / | / | / | /
O=C(COc1ccccc1[N+](=O)[O-])Nc1ccc(-c2nc3ncccc3o2)cc1 | 65.0* | / | / | / | / | /
Fc1ccc2[nH]c3c(N4CCN(C5CCCCC5)CC4)ncnc3c2c1 | 11.8 | -2.1 | 20.0 | 0.8 | 11.4 | 2.3*
O=C(c1ccccc1F)N1CCN(c2ccc([N+](=O)[O-])c(NC3CC3)c2)CC1 | 0.0 | / | / | / | / | /
CC(=O)Nc1ccc(Nc2ncnc3c2cnn3-c2ccc(C)cc2C)cc1 | / | / | / | / | / | 2*
N#CC1=C(N)Oc2n[nH]c(-c3ccccc3)c2C1c1cccnc1 (centres undefined) | 9.3 | -1.1 | -0.9 | 0.8 | -3.4 | 1.2
O=C1NN(c2ccccc2)C(=O)/C1=C/c1ccc(-c2ccccc2[N+](=O)[O-])o1 | 23.1 | / | / | / | / | /
C/C(=N\NC(=O)c1cc(C23CC4CC(CC(C4)C2)C3)[nH]n1)c1cccs1 | -5.9 | / | / | / | / | /
COc1ccccc1/C=C1\C(=O)NC(=O)N(c2ccc(Br)cc2)C1=O | 4.5 | / | / | / | / | /
O=C(Nc1ccc(S(=O)(=O)Nc2nccs2)cc1)C1CC1 | 4.4 | / | / | / | / | /
Cc1csc2nc(CCNS(=O)(=O)c3cccs3)cn12 | 2.1 | -6.0 | 2.2 | 1.1 | -2.4 | 2.9*
Nn1c(SCc2nc3ccccc3[nH]2)nnc1-c1cccnc1 | 3.2 | / | 27.6 | 1 | 9.9 | 2*
COc1ccc(-c2[nH]ncc2-c2cnc(C)s2)c(O)c1 | 5.9 | -0.8 | 11.4 | 1.2 | -7.5 | 2.9*
CCOc1cc(/C=C2\N=C(c3ccccc3)OC2=O)ccc1OCc1c(C)no[n+]1[O-] | 66.0* | / | / | / | / | /
N#Cc1cccc2cnccc12 | 2.8 | 2.6 | 3.9 | 0.9 | 6.1 | 0.9
NC1=NC(=O)/C(=C\c2ccc(-c3ccc([N+](=O)[O-])cc3)o2)S1 | 64.2* | / | / | / | / | /
CC(=O)Nc1ccc(Nc2ncnc3c2cnn3-c2cccc(C)c2)cc1 | 4.4 | -2.9 | 2.4 | 0.9 | -3.7 | 1
COc1cccc2c1NC(c1ccc(Cl)cc1)C1CC=CC21 (centres undefined) | 5.8 | / | / | / | / | /
CCCC1(C(=O)O)NC(c2ccccc2O)C2C(=O)N(c3cccc(Cl)c3)C(=O)C21 (centres undefined) | 8.3 | -2.9 | 0.6 | 1.1 | -16.6 | 2.4*
CCOC(=O)c1ccc(N2NC(=O)/C(=C/c3cc(Br)ccc3O)C2=O)cc1 | 75.4* | / | / | / | / | /
SMILES | HePTP inh | Hsp90 block | MKP-1 inh | TNAP act DEA | Cdc25B inh | PLAP act
O=C(CN1CCCCC1)Nc1nnc(-c2ccc([N+](=O)[O-])cc2)s1 | / | / | / | / | / | 1.2
CCCc1cc2c(cc1NS(=O)(=O)c1ccc(CCNC(C)=O)cc1)OCO2 | 4.8 | 57.0* | 0.3 | 1 | 5.9 | 1
CCN1CCCC1CNc1ncnc2c1[nH]c1ccc(Cl)cc12 (centres undefined) | 2.3 | -3.3 | -15.2 | 0.9 | 1.3 | 2.1*
O=C(COc1ccccc1[N+](=O)[O-])Nc1ccc(-c2nc3ccccc3o2)cc1 | 13.1 | / | / | / | / | /
CCCCN(Cc1ccccc1)c1ncnc2nc[nH]c12 | 1.3 | 1.7 | -1.2 | 1.2 | -13.5 | 2.1*
O=C(CCOc1ccccc1)N1CCN(S(=O)(=O)c2cccs2)CC1 | / | / | / | / | / | 0.9
COc1cc(NC(=O)c2cc(Cl)ccc2OC)ccc1NC(=O)c1ccco1 | 0.7 | / | / | / | / | /
CCc1nc(SCC(=O)c2cc(C)ccc2C)n[nH]1 | -10.1 | 0.0 | 8.4 | 1 | -7.0 | 2.3*
COc1ccc(N2CC(C(=O)N/N=C/c3cc(OC)ccc3OC)CC2=O)cc1 (centres undefined) | -2.4 | / | / | / | / | /
Cc1cc(Cl)ccc1OCc1n[nH]c(=S)n1C1CCCCC1 | / | / | / | / | / | 1.3
CCOC(=O)C1=C(C)OC(N)=C(C#N)C1c1c(C)c(C)cc(C)c1C (centres undefined) | -7.9 | / | / | / | / | /
Nc1nc(-c2ccccc2)cc(N2CCOCC2)n1 | 105.5* | / | / | / | / | /
CC(C)Oc1ccc(C(=O)Nc2nc3ccccc3s2)cc1 | 96.3* | / | / | / | / | /
CCN(CC)S(=O)(=O)c1ccc(NC(=O)c2cccc([N+](=O)[O-])c2)cc1 | 5.6 | / | / | / | / | /
O=C(O)CCCN1C(=O)C(=O)/C(=C(/O)c2ccccc2)C1c1ccc(Br)cc1 (centres undefined) | 7.3 | / | / | / | / | /
Cc1cc(-c2c(C)[nH]n(-c3ccc(Cl)cc3)c2=O)n[nH]1 | / | / | / | / | / | 2*
CCCCn1c(=S)[nH]c2ccccc21 | -7.5 | / | / | / | / | /
O=C(O)c1cc(-c2ccco2)nc2ccccc12 | 8.7 | -4.6 | -3.8 | 1 | -1.1 | 0.8
